Data published in PubChem BioAssay (NCI).
About 83,000 compounds went through this panel and 20% of them were active in at least one assay; those are over-represented in the sample as a whole.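 Cell lines were cultured in 96-well plates, exposed to a single compound concentration, and assessed for percent growth 48 hours later.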 Activity calls are given as the source filed them. Rule for the calls: active = growth percent below 10; inactive = the rest.

Tests used:
Experiment in all cases: NCI-60 one-dose screen, 48 h (100 = growth as untreated, 0 = no growth, -100 = all killed)
Conditions in all cases: 10 µM unless noted
[1] = tested on: NCI-H23 lung
[2] = tested on: NCI-H226 lung
[3] = tested on: NCI-H322M lung
[4] = tested on: HOP-62 NSCLC
[5] = tested on: NCI-H460 lung
[6] = tested on: HOP-92 NSCLC
[7] = tested on: NCI-H522 lung
[8] = tested on: A549/ATCC NSCLC
[9] = tested on: 786-0 renal
[10] = tested on: COLO 205 colon
[11] = tested on: DU-145 prostate
[12] = tested on: K-562 leukemia
[13] = tested on: MALME-3M melanoma
[14] = tested on: MDA-MB-231 breast
[15] = tested on: RXF 393 renal
[16] = tested on: SF-268 CNS
[17] = tested on: SF-295 CNS
[18] = tested on: SF-539 CNS
[19] = tested on: UACC-257 melanoma
[20] = tested on: M14 melanoma

Measured: growth

CCCCCOC(=O)c1ccccc1O
inactive: [1] 112% | [2] 97.8% | [3] 101% | [4] 85.4% | [5] 108% | [6] 88% | [7] 87.4% | [8] 96.2% | [9] 94.4% | [10] 120% | [11] 107% | [12] 99.9% | [13] 109% | [14] 110% | [15] 123% | [16] 105% | [17] 98% | [18] 99.7% | [19] 94.3% | [20] 97.4%

COc1ccc2c(c1)Oc1nc(N)c(C#N)c(N)c1C2Sc1ccc(O)cc1 (stereo not given)
inactive: [1] 93% | [2] 94.5% | [3] 100% | [4] 94.5% | [5] 104% | [6] 92.4% | [8] 98.4% | [9] 106% | [10] 79.7% | [11] 105% | [12] 14.6% | [13] 70.8% | [14] 79.4% | [15] 90.8% | [16] 95% | [17] 104% | [18] 99.4% | [19] 105% | [20] 103%
active: [7] -37.8%

CSc1nc(-c2ccco2)c2c(N)[nH]nc2n1
inactive: [1] 97.7% | [2] 102% | [3] 97.8% | [4] 84.6% | [5] 97.6% | [6] 109% | [7] 79.4% | [8] 100% | [9] 93.4% | [10] 123% | [11] 102% | [12] 85.6% | [13] 119% | [14] 99.1% | [15] 118% | [16] 104% | [17] 102% | [18] 97.5% | [19] 129% | [20] 120%

CN(C)CCCn1c2c(c3cc(-c4ccco4)ccc3c1=O)C(=O)c1ccccc1-2
inactive: [1] 71.8% | [2] 77.2% | [3] 81.3% | [4] 59.2% | [5] 46.3% | [6] 71.6% | [7] 59.9% | [8] 67.7% | [9] 69.2% | [10] 52.9% | [11] 66.8% | [13] 113% | [14] 53.3% | [15] 75.5% | [16] 72.3% | [17] 82.6% | [18] 63.9% | [19] 102% | [20] 81.2%
active: [12] -75.1%

O=C(Nc1ccc2ncnc(Nc3ccc(F)c(Cl)c3)c2c1)c1ccccc1
inactive: [1] 74.6% | [2] 72.2% | [3] 27.2% | [4] 72.3% | [5] 30.4% | [6] 97.2% | [7] 55.6% | [8] 50.4% | [9] 47.7% | [10] 97.3% | [11] 36.1% | [12] 69.4% | [13] 90.4% | [14] 79.8% | [15] 73.1% | [16] 67.1% | [17] 82% | [18] 78.6% | [19] 96.8% | [20] 90.1%

CCc1ccc(OCc2ccccc2C(=O)Nc2ccc3nc(C)cc(N)c3c2)cc1
active: [1] -73.2% | [2] -45.8% | [3] -92.9% | [4] -78.6% | [5] -67.6% | [6] -87.2% | [7] -84.5% | [8] -73.6% | [9] -88.9% | [10] -79% | [11] -96.3% | [12] -68% | [13] -86.4% | [14] -82.4% | [15] -84.5% | [16] -82.5% | [17] -92% | [18] -97.5% | [19] -79.7% | [20] -93.6%

CC1CCCN(CCCCCOc2ccc3oc4ccc(Cl)cc4c(=O)c3c2)C1 (stereo not given)
active: [19] -17.9% | [20] -17.5%
inactive: [1] 78.6% | [2] 104% | [3] 84.4% | [4] 85.7% | [5] 54.5% | [6] 88.8% | [7] 71.1% | [8] 76.1% | [9] 68.2% | [10] 57.5% | [11] 84.7% | [12] 16.8% | [13] 52% | [14] 62.3% | [15] 72% | [16] 81.2% | [17] 83.1% | [18] 66.6%

Nc1c(C(=O)Nc2ccccn2)sc2nc3c(cc12)CCCCC3
active: [5] 6.46% | [7] 2.61% | [10] 6.18% | [12] 7.25% | [18] 4.89%
inactive: [1] 29.9% | [2] 77% | [3] 52.6% | [4] 40.2% | [6] 67.5% | [8] 20.9% | [9] 27.6% | [11] 12.2% | [13] 73.1% | [14] 46.6% | [15] 13.1% | [16] 53.4% | [17] 15.4% | [19] 72.5% | [20] 10.8%

O=c1[nH]c2ccccc2cc1-c1nc2ccc(Cl)cc2[nH]1
active: [6] 7.43% | [17] -7.79%
inactive: [1] 53.5% | [2] 55.2% | [3] 50.3% | [4] 67.2% | [5] 18% | [7] 38.2% | [8] 40.1% | [9] 52.8% | [10] 52.2% | [11] 38.2% | [12] 13.7% | [13] 61.7% | [14] 44.9% | [15] 63% | [16] 50.7% | [18] 49% | [19] 91.5% | [20] 40.8%

Cc1cnc(-c2ccc(-c3ccc(NC(=O)Nc4c(F)cc(F)cc4F)cc3F)c3c2C(=O)NC3)[nH]1
active: [5] -29.5% | [11] 7.83% | [13] -3.16%
inactive: [1] 20.8% | [2] 65.6% | [3] 43.1% | [4] 53.2% | [6] 70.8% | [7] 37.2% | [8] 45.2% | [9] 23.1% | [10] 20.5% | [12] 22.1% | [14] 36.5% | [15] 21.5% | [16] 39.2% | [17] 58.8% | [18] 56.1% | [19] 43.8% | [20] 16.1%

C/C(=C\c1cnc(C)s1)[C@@H]1C[C@@H]2O[C@@H]2CCC[C@H](C)[C@H](O)[C@@H](C)C(=O)C(C)(C)[C@@H](O)CC(=O)O1
inactive: [1] 31.7% | [2] 85.3% | [3] 25.7% | [4] 26.5% | [5] 14.9% | [6] 52.6% | [8] 42.3% | [9] 43.6% | [12] 11.8% | [13] 54.6% | [14] 41.3% | [15] 18.1% | [16] 51.7% | [19] 76.1% | [20] 22.1%
active: [7] -2.17% | [10] -8.64% | [11] 2.1% | [17] 7.05% | [18] 7.63%

C=CCn1c(SCC(=O)Nc2ccc(C(=O)/C=C/c3cc(OC)c(OC)c(OC)c3)cc2)nnc1-c1ccc(Cl)cc1
active: [2] -4.38% | [7] -13.1% | [12] 9.24% | [15] -42.4%
inactive: [1] 23% | [3] 56.1% | [4] 25% | [5] 22.9% | [6] 75% | [8] 28.9% | [9] 15.5% | [10] 31.9% | [11] 10.8% | [13] 66.2% | [14] 35.5% | [16] 19.8% | [17] 38.9% | [18] 17.2% | [19] 51.3% | [20] 12.6%

O=C1Nc2ccc(Br)cc2/C1=N\N=C/c1cn(Cc2ccccc2)c2ccccc12
inactive: [1] 94.4% | [2] 80.5% | [3] 84% | [4] 97.2% | [5] 51.9% | [6] 106% | [7] 83.9% | [8] 91% | [9] 103% | [10] 114% | [11] 95.7% | [12] 67.4% | [13] 115% | [14] 93.3% | [15] 58.4% | [16] 95% | [17] 95.9% | [18] 99.4% | [19] 109% | [20] 106%

Nc1ccc(C(=O)Nc2cccc(C(=O)Nc3ccc4c(O)c(N=Nc5ccc(N=Nc6ccc(S(=O)(=O)O)cc6)cc5)c(S(=O)(=O)O)cc4c3)c2)cc1
inactive: [1] 96.8% | [2] 111% | [3] 101% | [4] 98.5% | [5] 105% | [6] 108% | [7] 92.3% | [8] 102% | [9] 103% | [10] 114% | [11] 107% | [12] 88.1% | [13] 93.8% | [14] 101% | [15] 109% | [16] 102% | [17] 104% | [18] 102% | [19] 111% | [20] 97.3%

COc1ccc2oc(=O)cc(-c3nc4ccc(N)cc4[nH]3)c2c1
inactive: [1] 84% | [2] 72% | [3] 86.2% | [4] 70.8% | [5] 102% | [6] 80.2% | [7] 64.1% | [8] 90% | [9] 96.8% | [10] 84.9% | [11] 97.5% | [12] 119% | [13] 121% | [14] 74.2% | [15] 95.1% | [16] 87.5% | [17] 90.2% | [18] 82.3% | [19] 132% | [20] 114%
